# IL-1B inflam inh – blocks inflammasome-driven IL-1 beta release | THP-1 LPS/ATP IL-1B secretion, AlphaLISA, 16 h; stronger effect = lower value | activity change, % at 57.5 µM | hit rate 4.7% among 360,000 | AID 743279; in the data active = activity change below about -50%; inconclusive = mostly about -30% to -49%; also: % is scaled to controls: 0 for no effect and ±100 for the full control effect
#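 Secreted IL-1B measured by AlphaLISA bead assay after 16 h compound exposure of THP-1 cells; compounds (final up to 57.5 uM) added 1 h before LPS (250 ng/mL) and ATP (1.25 mM) stimulation; lower signal means less secretion.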
# DT40 TDP1 CPT – DT40-hTDP1 cell growth loss with CPT. chicken DT40 Tdp1-/-;hTDP1 cells + 20 nM CPT, ATP luminescence, 48 h. Potency, µM (titrated, usually from 46.2 µM), without a hit: at the highest dose activity change, negative = growth inhibition, most hits filed as inhibitors. hit rate 12% among 420,000. AID 686979; also: potency is read from the fitted curve at half-maximal effect; % is scaled to controls: 0 for no effect and ±100 for the full control effect; nearly all actives have a fitted effect of over 55% in size
#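 Chicken DT40 Tdp1-/- cells complemented with human TDP1, 400 cells/well, exposed to compounds plus 20 nM camptothecin for at least 48 h at 37 C; viability read as ATP content by CellTiter-Glo luminescence.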
# TGFb inhibitor – inhibitors of TGF-b signaling; HepG2 CAGA-GFP TGF-b/SMAD3 reporter, GFP fluorescence, 18 h; TGF-beta stimulated, 500 pg/mL final; Potency, µM (highest dose often 46.1 µM), without a hit: top-dose activity, negative = inhibition, actives largely listed as inhibitors; hit rate 1.2% among 410,000; also: potency is read from the fitted curve at half-maximal effect; % is scaled to controls: 0 for no effect and ±100 for the full control effect; nearly all actives have a fitted effect of over 65% in size
#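 HEPG2 CAGA-GFP cells (1000/well, DMEM with 1% FBS) were pre-incubated 2 h at 37 degrees C, given compound by pin tool, then stimulated with TGF-beta at 500 pg/mL final for 18 h before per-cell GFP fluorescence imaging.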
# TDP1 cell noCPT – qHTS for Inhibitors of human tyrosyl-DNA phosphodiesterase 1 (TDP1): qHTS in cells in absence of CPT | DT40 Tdp1-/- hTDP1 cells, no CPT, ATP luminescence, 48 h | Potency, µM (series often up to 46.2 µM), without a hit: at the highest dose activity change, negative = growth inhibition, actives largely listed as inhibitors | hit rate 15% among 420,000; also: potency is read from the fitted curve at half-maximal effect; % is scaled to controls: 0 for no effect and ±100 for the full control effect; nearly all actives have a fitted effect of over 55% in size
#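 Growth of hTDP1-complemented DT40 Tdp1-knockout cells is measured by ATP luminescence after at least 48 hr compound exposure at 37 °C, with DMSO substituting for the 20 nM CPT used in the parallel screen.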
# TDP1 inh – TDP1 (human) enzyme inhibition; recombinant TDP1, AlphaScreen DNA substrate cleavage; Potency, µM (series often up to 130 µM), for the others: at the highest dose activity change, negative = inhibition, actives largely listed as inhibitors; hit rate 0.28% among 350,000; Q9NUW8; also: potency is read from the fitted curve at half-maximal effect; % is scaled to controls: 0 for no effect and ±100 for the full control effect; nearly all actives have a fitted effect of over 40% in size
# Target sequence (Q9NUW8 whole entry, looked up): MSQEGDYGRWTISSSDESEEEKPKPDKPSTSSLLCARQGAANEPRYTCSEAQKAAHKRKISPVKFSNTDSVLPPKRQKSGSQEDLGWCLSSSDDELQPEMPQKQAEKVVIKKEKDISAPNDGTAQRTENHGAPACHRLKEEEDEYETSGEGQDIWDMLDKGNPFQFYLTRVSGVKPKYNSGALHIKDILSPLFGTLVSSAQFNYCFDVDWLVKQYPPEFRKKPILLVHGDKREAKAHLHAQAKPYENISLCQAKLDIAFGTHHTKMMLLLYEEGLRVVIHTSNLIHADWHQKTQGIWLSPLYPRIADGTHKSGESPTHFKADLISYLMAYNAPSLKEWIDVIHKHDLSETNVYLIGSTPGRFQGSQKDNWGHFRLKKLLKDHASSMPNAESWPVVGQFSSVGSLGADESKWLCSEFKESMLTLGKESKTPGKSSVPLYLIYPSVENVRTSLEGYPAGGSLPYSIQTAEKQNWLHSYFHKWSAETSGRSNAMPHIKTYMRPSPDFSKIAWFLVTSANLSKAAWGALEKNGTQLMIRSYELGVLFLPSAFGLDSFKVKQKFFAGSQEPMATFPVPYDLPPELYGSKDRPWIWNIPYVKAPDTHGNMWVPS
#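 Here, a 5' biotin and 3' phosphotyrosine-FITC DNA oligonucleotide reports Tdp1 activity: intact substrate bridges AlphaScreen beads, while cleavage leaves a 3' phosphate and drops signal. All incubations at room temperature.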
# HepG2 viability – counter-screen for TGF-b inhibitors: cytotoxicity in HepG2 cells. AID 588856. hit rate 0.76% among 410,000. HepG2 CAGA-GFP viability, ATP luminescence, 18 h. Potency, µM (top dose mostly 46.1 µM), for inactives: at the highest dose activity change, negative = cytotoxicity, most hits filed as cytotoxic; also: potency is read from the fitted curve at half-maximal effect
#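 HepG2 CAGA-GFP cells (1000/well, DMEM with 1% FBS) received compound, then TGF-beta at 500 pg/mL final, and were incubated 18 hours at 37 degrees C. Viability was read by CellTiter-Glo luminescence. Media-only wells were set as complete cell-killing and DMSO as no toxicity.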
# * marks the source's active call; other numbers are inactive results; i = inactive; u = inconclusive; x = no result shown; [ ] = another dose, or the depositor's remark. Only some compounds are listed: those with a hit (about 18% of all), similar ones and a draw of the others. Unless noted, calls follow the shape of the dose curve; as a rule, active = well fitted curve in the direction sought with a large enough effect; inconclusive = small, poorly fitted or top-dose-only effect, or another doubt; inactive = no such curve, though single readings can be large; an effect the other way counts as inactive or inconclusive.
SMILES,IL-1B inflam inh,DT40 TDP1 CPT,TGFb inhibitor,TDP1 cell noCPT,TDP1 inh,HepG2 viability
CCN(CC(=O)Nc1cccc(OC)c1)C(=O)c1cccc(S(=O)(=O)N2CCc3ccccc32)c1,-13,23µM*,u,16µM*,0%,0%
COc1ccccc1NC(=O)COC(=O)c1cc2c(s1)CCC2,16,12%,-17%,-14%,10µM*,6%
CC(=O)c1c(C)[nH]c(C(=O)OCn2nnc3ccccc3c2=O)c1C,13,16µM*,u,16µM*,2%,7%
Nc1ccc(N=Nc2ccccc2O)c(N)c1,-25,8%,u,3%,x,0%
CCN(CC(=O)Nc1cccc(OC)c1)CC(=O)Nc1ccccc1C,5,1%,1%,-23%,x,6%
O=S(=O)(Oc1ccccc1)c1ccc(Cl)c(Cl)c1,-13,13%,-1%,-15%,x,-8%
CN1CCN(CC(O)(c2ccc(Cl)cc2)c2ccc(Cl)cc2)CC1,-85*,u,u,21µM*,6%,-32%
Cc1oncc1C(=O)Nc1ccc(C(F)(F)F)cc1,-24,7.3µM*,-25%,9.2µM*,3%,-20%
COc1cc(O)c(NC(C)=O)c2nonc12,9,-15%,22%,-16%,0%,-5%
O=C(COc1ccc(Cl)cc1)Nc1cc2c3c(c1)CC(=O)N3CCC2,15,21µM*,0%,21µM*,x,-20%
CCN(CC)/C(Sc1ccccc1)=C(\C(Cl)=C(Cl)Cl)[N+](=O)[O-],-89*,u,-2%,u,5%,-12%
Cc1ccc(S(=O)(=O)N2c3cc(C)ccc3OCC2C(C)(C)C)cc1 (stereo not given),6,u,-21%,u,-1%,-25%
CCCCC(=NCCc1c(C)[nH]c2ccccc12)C1=C(O)CC(c2ccccc2)CC1=O (stereo not given),u,5.8µM*,-30%,5.2µM*,5%,-22%
COC(=O)c1sccc1S(=O)(=O)N(CC(=O)Nc1cccc(C)c1C)c1ccc(C)c(C)c1,x,21µM*,u,23µM*,6%,-28%
Clc1ccc(CN2CCc3c([nH]c4ccccc34)C2)cc1Cl,-70*,u,18µM*,15µM*,x,-116%
O=C(CN1C(=O)C(=O)N(CCC2=CCCCC2)C1=O)c1c[nH]c2ccccc12,-59*,-13%,u,u,4%,-33%
COC(=O)c1[nH]c2cccc(OC)c2c1NC(=O)CCN1CCN(c2ccccc2OC)CC1,-1,10µM*,2%,13µM*,2%,-18%
CS(=O)(=O)N(CC(=O)N1CCN(c2cccc(Cl)c2)CC1)c1cccc(F)c1,-18,u,u,16µM*,1%,-5%
COc1ccc(C(CNC(=O)CNC(=O)c2cc(OC)c(OC)c(OC)c2)N2CCOCC2)cc1 (stereo not given),7,-2%,0%,10%,7%,-7%
Cc1cc(NC(=O)CSc2nc(C(C)C)nc3sc(C)c(C)c23)no1,13,-26%,1%,-29%,7%,1%
O=C(CNC(=O)c1ccco1)OCC(=O)c1ccc([N+](=O)[O-])cc1,-76*,u,1%,u,x,4%
O=C(O)c1ccc(CSc2nnc(-c3cccnc3)n2-c2ccc(Br)cc2)cc1,u,-19%,0%,-11%,3%,-4%
Cc1sc2nc(CN3CCCCC3)nc(Nc3ccc4c(c3)OCCO4)c2c1C,0,0%,20%,2%,6%,-11%
O=C(Nc1cccc(Br)c1)C1CCCC1,0,2%,1%,0%,x,-3%
COc1cc([N+](=O)[O-])cc(/C=N/NC(=O)c2cccnc2)c1O,-3,u,-25%,u,-3%,-33%
SMILES,IL-1B inflam inh,DT40 TDP1 CPT,TGFb inhibitor,TDP1 cell noCPT,TDP1 inh,HepG2 viability
Cc1ccc(C)c(N2CCN(CCCNC(=O)c3ccc4nc(N5CCC(C)CC5)sc4c3)CC2)c1,x,15µM*,u,9.2µM*,-3%,-14%
O=C(NCCc1ccccc1)Nc1nnc([C@@H]2C[C@H](O)[C@@H](CO)O2)s1,0,4%,0%,-2%,x,-7%
Cc1ccc(Cl)cc1NC(=O)CSc1nc2c(c(=O)[nH]1)CN(Cc1ccccc1)CC2,x,-16%,u,u,9%,-15%
C(=C\c1c[nH]c2ccccc12)/c1ccnc2ccccc12,x,u,u,20µM*,x,-36%
COc1ccc(N2CCN(C(CNC(=O)OCc3ccccc3)c3ccco3)CC2)cc1 (stereo not given),-76*,u,-29%,u,11%,-24%
COc1ccccc1CNC(=O)c1cn(C)c2ccc(S(=O)(=O)N3CCC(C)CC3)cc2c1=O,x,-5%,6%,0%,5%,-12%
C1CCN(CC2CCCCN2)CC1 (stereo not given),4,-12%,-7%,12%,x,5%
CC1(C)Cc2c(sc3nc(SCC(=O)O)nc(N)c23)CO1,11,13%,6%,-8%,x,4%
O=C(CSc1nnc(-c2ccc(Br)cc2)o1)N1CCN(C(=O)c2ccco2)CC1,13,u,7%,18µM*,6%,-25%
O=[N+]([O-])c1ccc(C(O)CN=Cc2ccc(O)cc2O)cc1 (stereo not given),0,23µM*,u,u,5%,-11%
O=C(c1ccc2c(c1)OCO2)N1CCC2(CC1)Oc1ccc(Cl)cc1C(=O)C21CC(c2ccccc2)=NO1 (stereo not given),-12,-4%,u,-16%,1%,4%
COc1cc(NC(=O)c2cc(-c3ccc(C)cc3)on2)cc(OC)c1OC,75,-14%,18%,u,x,2%
COc1ccccc1CNC(=O)C1CCN(S(=O)(=O)c2ccc3c(ccn3C)c2)CC1,x,-4%,-1%,u,7%,8%
CC(=O)c1cccc(NC(=O)C(C)OC(=O)c2cccc(-n3cnnn3)c2)c1 (stereo not given),4,-4%,1%,-3%,0%,-6%
NS(=O)(=O)c1ccc(Sc2nc3ccccc3s2)c([N+](=O)[O-])c1,-99*,9.2µM*,u,10µM*,x,13µM*

# Screening data as filed in PubChem BioAssay.
